Laboratory results: the supplement of paper PMC6555819

Columns and labels:
Experiment in all cases: PBM binding z-score (relative to random genomic background probes); higher = stronger binding; sequences stand for … in GC…GCGATTGACAGCGTAGAATGAAGG
[1] = test system: RARb homodimer (NR concentration 270 nM)
Procedure, shortened: (§1)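 The probes on custom Agilent 4×180K protein-binding microarrays were double-stranded, with 34-nt variable regions bearing direct-repeat seeds, single-nucleotide variants, half-site ablations and random human genomic background sequences. Incubation lasted 1 h with ligand-free nuclear receptor dimers in PBS pH 7.4, 2% milk, 0.02% Triton X-100, 1 mM DTT, 0.2 mg/mL BSA and 0.4 mg/ml salmon testes DNA. Antibodies against each partner (one per run) detected bound dimers, and fluorescence scans were regression-normalized. Binding z-scores take the random background probes as reference.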

[2] = test system: RARg:RXRa (NR concentration 270 nM, RXRa partner concentration 90 nM)
Procedure, shortened: as §1

[3] = test system: RARg homodimer (NR concentration 270 nM)
Procedure, shortened: as §1

[4] = test system: RXRa DBDmut IVT, anti-RXR (DBD mutation: RXRa K156A/R161A, NR concentration 90 nM)
Procedure, shortened: as §1

[5] = test system: RXRa homodimer (NR concentration 180 nM)
Procedure, shortened: as §1

[6] = test system: THRa:RXRa (NR concentration 90 nM, RXRa partner concentration 90 nM)
Procedure, shortened: as §1

[7] = test system: THRa homodimer (NR concentration 90 nM)
Procedure, shortened: as §1

[8] = test system: VDR homodimer (NR concentration 270 nM)
Procedure, shortened: as §1

Sequence | PBM binding z-score [1] | PBM binding z-score [2] | PBM binding z-score [3] | PBM binding z-score [4] | PBM binding z-score [5] | PBM binding z-score [6] | PBM binding z-score [7] | PBM binding z-score [8]
GCTCGTAGGACAAGGTCAGAGCTTTGTCCGTAGA | 2.93 | 2.95 | 3.49 | 0.281 | 2.55 | 2.64 | 0.975 | 0.106
AGAATGTGGTTAAGATCAGGGAAACAGAATACAT | 0.296 | 0.287 | 0.502 | -0.315 | -0.0174 | 0.458 | -0.00414 | 0.151
CTCGAAAGGACGGTTGAGGTGAGTATACGGATAA | 0.363 | 0.406 | 0.541 | -0.024 | 0.139 | 2.93 | 0.887 | 0.0364
CCTAGCAGGGCAGGGTCACTCAAGCATTTCGCTT | 3.05 | 3.61 | 3.01 | 0.33 | 4.08 | 2.8 | 0.567 | 1.75
CCTAGTTGGTCAAGGTCACAAACGCTATAGGTAC | 4 | 4.1 | 4.24 | 1.87 | 4.02 | 4 | 3.57 | 3.9
CCCACTGGGCCAAAGGTCATTGATTCCAATGCTC | 4.72 | 5.82 | 4.39 | 0.468 | 6.2 | 3.27 | 0.821 | 2.28
AGAATGAGGTTATTAAGATCCGGGAATTGCGGTC | 0.644 | 0.904 | 0.682 | 1.93 | 1.68 | 2.29 | 0.695 | 0.784
CCGACTCGGGCAGAAAGGTTACCATACCATCCGG | 1.59 | 1.41 | 1.02 | -0.246 | 1.6 | 1.01 | -0.699 | -0.0904
TTTAGTTGGTCACGGAGGTCACACACGACGGGTA | 4.52 | 5.05 | 5.2 | 0.387 | 4.87 | 3.75 | 3.15 | 3.7
ACTATTAGTTGACCTAGGGCAACCGATACGACGC | 3.05 | 2.88 | 2.36 | 0.89 | 2.55 | 2.96 | 1.6 | 0.946
AGAATGAGGTTAAGATCAGGCAAACAGAATACAT | 0.764 | 2.13 | 1.63 | 0.944 | 2.49 | 2.86 | 0.441 | 0.247
AGAACGAGGGCAATGAGTTGATTGCACGGGTGGC | 0.636 | 0.81 | 1.23 | 1.88 | 0.475 | 0.794 | -0.344 | 3
CCGACTGGGGCATAAGGTTTCCATAAGCCAGCCC | -0.165 | -0.272 | -0.139 | -0.156 | -0.0441 | -7.82e-06 | -0.206 | -0.137
CGAACTAGGTCATTGACAGGACAGAGAATAGTAA | 2.47 | 4.41 | 4.12 | 2.25 | 2.5 | 2.8 | 0.787 | 1.26
CCTACTGGGCCAAAAAGGTCAATGATGCCGATAA | 4.77 | 4.33 | 4.09 | -0.0473 | 4.06 | 3.06 | 0.77 | 0.956
CAAACTAGGGCACGAAAGGTCAAAGTCGAATGAC | 5.2 | 6.2 | 5.83 | 1.44 | 6.29 | 4.84 | 0.977 | 1.87
CCTAGTCGGTCAGGAGGTCACACACCGGATATGA | 4.67 | 5.93 | 5.46 | 0.219 | 4.75 | 3.37 | 2.55 | 2.83
TCGAGTAGGTTAAGGGCATTCAGAATGGCGTCGA | 1.47 | 1.08 | 1.23 | 0.693 | 1.18 | 2.16 | 0.794 | 1.14
CCTTACGGGTCACTCCACGTTATAGCATCGGAGT | 2.58 | 4.04 | 4.01 | 1.41 | 4.01 | 1.88 | 0.13 | 1.23

Sequence | PBM binding z-score [1] | PBM binding z-score [2] | PBM binding z-score [3] | PBM binding z-score [4] | PBM binding z-score [5] | PBM binding z-score [6] | PBM binding z-score [7] | PBM binding z-score [8]
CTACCGAGGTGAACAAGGTCGTTGATTACTATTC | 2.25 | 2.19 | 1.74 | 1.74 | 2.4 | 3.6 | 2.43 | 3.13
GGAACTAGGGCATTCGAGTTGATAGCATGGCGAT | 0.555 | 0.292 | 0.971 | 0.774 | 0.131 | 2.13 | -0.433 | 0.769
TCTATTAGTTGATTAGGTCAACCGAAACAGCGGA | 3.09 | 2.8 | 2.68 | 1.55 | 2.1 | 3.1 | 2.74 | 1.2
CAAATTAGGTCACGAAAGGTCAAAGTCGAATGAC | 6.08 | 8.12 | 8.73 | 2.57 | 8.6 | 5.25 | 3.01 | 3.61
ATCTCTACGTAAAGATAGTTCAGTGAATGCAAAT | 0.65 | 0.0953 | 0.572 | 0.102 | 0.153 | 0.0897 | -0.716 | 0.535
AGAAGGAGGTTACCAAAGATCAGGGAAACGCTTG | 1.11 | 1.66 | 1.54 | -0.25 | 2.27 | 1.73 | 0.244 | 0.128
CCTATCAGGCCAATCTGGGTCACTCAAGGCTTGA | 2.48 | 1.44 | 1.71 | 0.421 | 1.14 | 4.02 | 1.16 | -0.0119
CCGACTGGGGCAAGGTGACCATAACGCACAGCCA | 1.11 | 0.469 | 0.934 | -0.745 | 0.419 | 0.718 | 0.18 | -0.459
ATCTCAAGGTAACCAAGTTCAGTGAATGCCGAAC | 1.51 | 1.21 | 1.06 | 1.01 | 0.816 | 2.24 | 1.06 | 3.2
CCTTACGGGTCAATCCAGGTTATAGCATCGGAGT | 3 | 4.49 | 4.17 | 1.75 | 4.31 | 4.93 | 0.547 | 1.32
CCTCGGAGGACAGCAGGTCAGAGCTGTCCGCTTT | 2.25 | 2.17 | 1.91 | -0.0565 | 0.242 | 1.74 | 0.123 | -0.273
GCGAGTTGGTCAGTAAAAGGTCACACACCGGTCG | 5.05 | 5.52 | 4.95 | 1.34 | 5.54 | 3.47 | 1.74 | 2.27
TAGCCTAGTTCATTGGGCCAGTATAGTACGCATC | 0.671 | 0.573 | 1.01 | 2.8 | 0.243 | 0.192 | -0.374 | 2.72
CGTCAAAGTTCAAGGTACCGTAACAGAAAGCAGC | 3.94 | 5.07 | 6.14 | 4.56 | 4.33 | 2.06 | 0.154 | 3.09
CCTCGGATGACAGAAGGTCAGAGCTGTCCGCTTT | 2.83 | 2.49 | 2.16 | 0.111 | 2 | 1.95 | -0.359 | 0.287
CAAACTAGGTCATCGGAAGGTCAAAGTCCGCATG | 5.46 | 8.08 | 6.47 | 2.25 | 5.58 | 4.2 | 2.3 | 3.67
ATCTCTAGGTAAAGATAGTTCAATGAATGCAAAT | 1.4 | 1.08 | 1.05 | 0.373 | 0.737 | 1.05 | -0.0901 | 1.15
TCTTGTAGATCAGGCAGGTTAAGAAAGCCTGAGT | -0.0605 | -0.161 | -0.489 | 0.355 | 0.102 | 0.149 | -0.429 | 0.00584
AGAAGGAGGTTAAGATCAGGGAAACAGAATACAT | 1.51 | 1.73 | 1.36 | 0.0542 | 1.96 | 1.94 | 0.811 | 0.91

Sequence | PBM binding z-score [1] | PBM binding z-score [2] | PBM binding z-score [3] | PBM binding z-score [4] | PBM binding z-score [5] | PBM binding z-score [6] | PBM binding z-score [7] | PBM binding z-score [8]
GCTATTAGTTGAAAGGGCAACTGAATGATTCTCG | 1.9 | 1.45 | 1.31 | 0.912 | 1.25 | 0.832 | -0.217 | 0.256
AGTCAAAGATCATCTAGGTAACGTAAGATATGCT | -0.47 | 0.163 | 0.343 | -0.336 | 0.746 | 1.07 | -0.24 | -0.621
CCTGTTAGTTGACCATAAGGGCAACCGAAGCTCG | 2.14 | 1.2 | 0.916 | 0.329 | 0.511 | 1.88 | 1.5 | 0.539
TATACAGGGTCAAGGGCCAGAGTACGAATGTCGA | 3.62 | 5.65 | 5.33 | 2.14 | 6.23 | 3.68 | 1.08 | 2.13
ACTAGCAGGCTAAGTTTGGGTCACTCAAACAAAG | 1.72 | 0.94 | 0.818 | -0.349 | 0.549 | 2.37 | 0.936 | -0.0144
GCCTACGGGTCAAAGGTTATAGCATGAATAGAAT | 3.15 | 6.82 | 4.24 | 1.55 | 9.55 | 3.62 | -0.143 | 1.08
CGTCAAAGTTCAACTCAGGTAACGTAAAGCACGC | 4.24 | 5.85 | 6.43 | 4.55 | 5.06 | 5.03 | 1.38 | 4.21
ATCGAAAGGTCGAAGTGAGTATAGAGAAAGGGAA | 1.86 | 3.79 | 3.6 | 1.4 | 3.83 | 1.81 | -0.426 | 0.425
CGAACTACGTCAAGGACAGTGAATCTCCGCACGC | 0.242 | -0.205 | 0.151 | 0.114 | 0.0152 | 1.67 | 1.13 | 0.0374
ACTAGCAGGCCAAGTTTGAGTCACTCAAACAAAG | -0.195 | 0.0466 | 0.196 | -0.27 | -0.333 | -0.188 | -0.77 | -0.27
TCATATAGGTAAAACGTGAAAGTCGGTGTGGTAA | -0.166 | 0.237 | -0.0627 | 1.62 | 0.564 | 0.025 | -0.0697 | 0.126
TCTCGGAGGACACGAAAGTTCAGAGCTCGACATC | 3.16 | 2.2 | 3.44 | 1.32 | 1.14 | 2.22 | 0.943 | 2.55
CTACCTAGGTGAACAAGGTCGTTGATTACTATTC | 1.73 | 1.31 | 0.8 | 1.27 | 1.34 | 2.67 | 1.54 | 2.12
GCTGCTAGGTCAAATGATGGTCAGCTAAAGCTCG | 3.24 | 5.08 | 5.22 | 1.89 | 3.09 | 2.78 | 0.255 | -0.00739
TCATAAAGGTAAAAGGTGAAAGTCGGTGTGGTAA | 2.25 | 2.87 | 1.28 | 1.94 | 4.16 | 2.34 | 0.408 | 0.435
AATACAGGGTCATCGTAGGCCATAGTACGCACAG | 3.72 | 5.77 | 4.97 | 3.55 | 6.52 | 4.94 | 1.54 | 3.64
TCAGACAGGTGAAGGTAACTGAGGTACGCAGTCG | 0.685 | 0.664 | 0.586 | 1.05 | 1.18 | 1.31 | 0.494 | -0.194
CCTACTGGGCCAAGGTCAATGATCAGTCAAAGCA | 3.38 | 3.51 | 3.62 | 0.404 | 3.12 | 3.18 | 1.77 | 1.61
